This note sets out measurements from PubChem BioAssay.

Assay [1] is described as follows: sensitizers of A549 cells to miR-34 induction, primary screen, imaging, A549 dox-inducible miR-34, nuclei and caspase counts (AID 1347080). The settings on record: A549 miR-34 inducible, Hoechst nuclei count, 48 h.
Assay [2] is described as follows: survival rescue of mitochondrial mutant cells in low glucose, primary screen, MELAS cybrids, Rieske KO mouse fibroblasts, CellTiter-Glo (AID 1508586;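 active = mean z-score across replicates of 1.96 or higher in either the MELAS or the Rieske mutant cell line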;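 also: z relative to plate mean and SD of compound and empty wells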). On the technique in general: In ATP-based viability assays light output follows the ATP content of the culture.
Setting [3] is: stronger effect = lower value, cell number ratio, induced over uninduced.
Setting [4] is: measured here: relative caspase fold change +Dox/-Dox.
Setting [5] is: measured here: total cells with miR-34 induction, stronger effect = lower value.
[6] abbreviates: measured here: total cells without miR-34 induction.
The mark [7] stands for this setting: MELAS cybrid survival, CellTiter-Glo 48 h, stronger effect = higher value.
Where [8] appears, read: Rieske KO mouse fibroblast survival, CellTiter-Glo 72 h.

Activity calls are given as the source filed them.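 The calls were made as follows, unless noted: active = compounds whose cell count with miR-34 switched on is under 0.7 times the count with it off; inactive = the rest.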
Also: test concentration not given here.

Take `S=C=Nc1cccc(NC(=S)NCCCCNC(=S)Nc2cccc(N=C=S)c2)c1`: the fold change is 0.972 (inactive) in assay [1] (setting [3]) and 0.614 in assay [1] (setting [4]). The cell count in assay [1] (setting [5]) is 7440; in assay [1] (setting [6]), 7650. Besides, the z-score in assay [2] (setting [7]) was -0.615 (inactive); in assay [2] (setting [8]), 0.0526.
Regarding `C=C1C(=CC=C2CCC[C@]3(C)C(C(C)CCCC(C)C)CC[C@@H]23)CC(O)CC1O` (stereo not given in full), the fold change in assay [1] (setting [3]) was 0.908 (inactive); in assay [1] (setting [4]), 0.753. In addition, the cell count in assay [1] (setting [5]) stood at 6380; in assay [1] (setting [6]), 7020. Moreover, the values for the z-score in assay [2] (setting [7]) and in assay [2] (setting [8]) were 0.162 (inactive) and 0.335, respectively.
In the case of `CC1(C)S[C@@H]2C(NC(=O)C(C(=O)O)c3ccccc3)C(=O)N2C1C(=O)O` (stereo not given in full), the results for the fold change in assay [1] (setting [3]) and in assay [1] (setting [4]) were 0.89 (inactive) and 0.816, respectively. The cell count in assay [1] (setting [5]) is 8430; in assay [1] (setting [6]) it was 9470. In addition, the z-score in assay [2] (setting [7]) is -0.386 (inactive); in assay [2] (setting [8]), -0.157.
For `C=C1CCC(O)CC1=CC=C1CCC[C@]2(C)C(C(C)CCCC(C)C)CC[C@@H]12` (stereo not given in full), the fold change in assay [1] (setting [3]) was 0.915 (inactive); in assay [1] (setting [4]), 0.845. Further, the cell count in assay [1] (setting [5]) was found to be 8000; in assay [1] (setting [6]), 8740. Also, the results for the z-score in assay [2] (setting [7]) and in assay [2] (setting [8]) were -0.279 (inactive) and -0.0631, respectively.
Turning to `C#CCC(c1nc2cc(Cl)ccc2c(=O)n1Nc1ccccc1)N(CCCN)C(=O)c1cccc(Cl)c1F` (stereo not given), the fold change in assay [1] (setting [3]) was 0.689 (active); in assay [1] (setting [4]) it was 0.42. Moreover, the figures for the cell count in assay [1] (setting [5]) and in assay [1] (setting [6]) were 882 and 1280, respectively. For the same compound, the results for the z-score in assay [2] (setting [7]) and in assay [2] (setting [8]) were 1.61 (inactive) and 0.152, respectively.
As for `COc1cc(-c2ncn(C=CC(=O)OC(C)C)n2)cc(C(F)(F)F)c1`, the fold change in assay [1] (setting [3]) is 0.884 (inactive); in assay [1] (setting [4]), 0.634. Moreover, the cell count came to 2040 in assay [1] (setting [5]) and 2310 in assay [1] (setting [6]). The z-score in assay [2] (setting [7]) is -0.00249 (inactive); in assay [2] (setting [8]), -7.09.
In the case of `COC1=C2CC(C)CC(OC)C(O)C(C)C=C(C)C(OC(N)=O)C(OC)C=CC=C(C)C(=O)NC(=CC1=O)C2=O` (stereo not given), the fold change in assay [1] (setting [3]) was 0.91 (inactive); in assay [1] (setting [4]), 1.01. In addition, the cell count was determined as 3230 in assay [1] (setting [5]) and 3550 in assay [1] (setting [6]). Moreover, the z-score in assay [2] (setting [7]) was 2.85 (active); in assay [2] (setting [8]), -2.42.
As for `CCc1cc2c(cc1CC)CC(NCC(O)c1ccc(O)c3[nH]c(=O)ccc13)C2` (stereo not given), the results for the fold change in assay [1] (setting [3]) and in assay [1] (setting [4]) were 1.01 (inactive) and 0.491, respectively. Further, the results for the cell count in assay [1] (setting [5]) and in assay [1] (setting [6]) were 7460 and 7410, respectively. Besides, the results for the z-score in assay [2] (setting [7]) and in assay [2] (setting [8]) were -0.199 (inactive) and -0.118, respectively.
On to `CCC(=C(CC)c1ccc(O)cc1)c1ccc(O)cc1`, for which the fold change in assay [1] (setting [3]) was 0.852 (inactive); in assay [1] (setting [4]), 1.22. The cell count amounted to 7280 in assay [1] (setting [5]) and 8550 in assay [1] (setting [6]). The z-score in assay [2] (setting [7]) was -0.347 (inactive); in assay [2] (setting [8]), 0.452.
For the compound `Cc1ccc(-c2c(-c3nn(C)c4ncnc(N5CCC(N6CCCCC6)C5)c34)cnn2C)cc1` (stereo not given), the fold change is 0.989 (inactive) in assay [1] (setting [3]) and 0.458 in assay [1] (setting [4]). Further, the cell count in assay [1] (setting [5]) is 8040; in assay [1] (setting [6]) it was 8120. The z-score in assay [2] (setting [7]) was -0.254 (inactive); in assay [2] (setting [8]), -0.0628.
As to `CC1=C(C(=O)O)N2C(=O)C(NC(=O)C(N)c3ccccc3)[C@@H]2SC1` (stereo not given in full), the fold change was 0.987 (inactive) in assay [1] (setting [3]) and 0.849 in assay [1] (setting [4]). For the same compound, the cell count in assay [1] (setting [5]) was found to be 7060; in assay [1] (setting [6]), 7150. For the same compound, the figures for the z-score in assay [2] (setting [7]) and in assay [2] (setting [8]) were -0.417 (inactive) and 0.0723, respectively.
Consider `CC(C)(Oc1ccc(Cl)cc1)C(=O)OCCOC(=O)c1cccnc1`, for which the fold change in assay [1] (setting [3]) is 0.919 (inactive); in assay [1] (setting [4]) it was 0.391. The results for the cell count in assay [1] (setting [5]) and in assay [1] (setting [6]) were 8570 and 9330, respectively. The z-score was -0.212 (inactive) in assay [2] (setting [7]) and -0.266 in assay [2] (setting [8]).
With `CC(NC(=O)CCc1nc2ccccc2c(=O)[nH]1)c1ccccc1` (stereo not given), the fold change in assay [1] (setting [3]) was 0.914 (inactive); in assay [1] (setting [4]), 0.487. For the same compound, the cell count in assay [1] (setting [5]) was 8620; in assay [1] (setting [6]), 9430. Further, the values for the z-score in assay [2] (setting [7]) and in assay [2] (setting [8]) were -0.406 (inactive) and -0.138, respectively.
For `O=C(Nc1ccccc1)Nc1ccc(-c2ccc(C(=O)C3CCCC3C(=O)O)cc2)cc1` (stereo not given), the fold change in assay [1] (setting [3]) was 0.846 (inactive); in assay [1] (setting [4]) it was 0.729. Further, the figures for the cell count in assay [1] (setting [5]) and in assay [1] (setting [6]) were 9210 and 10900, respectively. In addition, the z-score in assay [2] (setting [7]) is -0.239 (inactive); in assay [2] (setting [8]), 0.453.
Regarding `C=CCNC1=C2CC(C)CC(OC)C(O)C(C)C=C(C)C(OC(N)=O)C(OC)C=CC=C(C)C(=O)NC(=CC1=O)C2=O` (stereo not given), the fold change in assay [1] (setting [3]) is 1.02 (inactive); in assay [1] (setting [4]), 1.05. In addition, the figures for the cell count in assay [1] (setting [5]) and in assay [1] (setting [6]) were 1870 and 1820, respectively. The figures for the z-score in assay [2] (setting [7]) and in assay [2] (setting [8]) were 1.58 (inactive) and -0.477, respectively.
